DT40 TDP1 no CPT – qHTS for Inhibitors of human tyrosyl-DNA phosphodiesterase 1 (TDP1): qHTS in cells in absence of CPT. DT40 Tdp1-/- hTDP1 cells, no CPT, ATP luminescence, 48 h. Potency, µM (top dose mostly 46.2 µM), for the others: top-dose activity change, negative = growth inhibition, most hits filed as inhibitors. hit rate 15% among 420,000; also: potency is read from the fitted curve at half-maximal effect; nearly all actives have a fitted effect of over 55% in size
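Readout: luminescence from CellTiter-Glo after 30 min in the dark at RT. Cells: DT40 Tdp1-/- with stable hTDP1, 400/well. Exposure: compounds alone, ≥48 hr, 37 °C.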
TDP1 cell CPT – DT40-hTDP1 cell growth loss with CPT; chicken DT40 Tdp1-/-;hTDP1 cells + 20 nM CPT, ATP luminescence, 48 h; Potency, µM (top dose mostly 46.2 µM), for the others: at the highest dose activity change, negative = growth inhibition, most hits filed as inhibitors; hit rate 12% among 420,000; also: potency is read from the fitted curve at half-maximal effect; nearly all actives have a fitted effect of over 55% in size
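Chicken DT40 Tdp1-/- cells stably complemented with human TDP1 were seeded at 400 cells/well in medium containing 20 nM camptothecin, exposed to pin-transferred compounds, and grown at 37 °C for at least 48 hr. Viability was read as ATP luminescence.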
HT1080-NT tox – kills 2HG-producing HT-1080-NT fibrosarcoma cells | HT-1080-NT fibrosarcoma viability, CellTiter-Glo ATP luminescence, 48 h | Potency, µM (highest dose often 46.1 µM), for the others: at the highest dose activity, negative = less viability, actives largely listed as cytotoxic | hit rate 1.6% among 360,000;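 also: NT is the 2HG producing partner of a matched IDH1 knockdown line; potency is read from the fitted curve at half-maximal effect; 0% = DMSO-treated cells and -100% = media-only wells without cells; nearly all actives have a fitted effect of over 55% in size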
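Luminescent CellTiter-Glo readout after 48 hours of compound exposure at 37 degrees C defined viability of HT-1080-NT cells. Activity was normalized to DMSO wells and cell-free media wells; concentration-response curves were fitted and assigned curve classes.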
IL1B secr inh – inhibitors of inflammasome signaling (IL-1 beta secretion) | THP-1 LPS/ATP IL-1B secretion, AlphaLISA, 16 h; stronger effect = lower value | activity change, % at 57.5 µM | hit rate 4.7% among 360,000 | AID 743279; in the data active = activity change below about -50%; inconclusive = mostly about -30% to -49%
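THP-1 cells pretreated 1 hr with compounds (up to 57.5 uM final), then stimulated with LPS (250 ng/mL final) plus ATP (1.25 mM final); secreted IL-1B measured by AlphaLISA after 16 hr, decreased signal indicating inhibition.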
HT1080 IDH1KD tx – kills HT-1080 cells with IDH1 knockdown; HT-1080 IDH1 knockdown viability, ATP luminescence, 48 h; Potency, µM (doses to about 46.1 µM), without a hit: at the highest dose activity, negative = toxicity, actives largely listed as cytotoxic; hit rate 2% among 360,000;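 also: potency is read from the fitted curve at half-maximal effect; 0% = DMSO wells and -100% = cell-free medium wells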
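Using the IDH1-knockdown HT-1080 line run in the same batch and compound series as the NT line, viability after 48 h at 37 °C was determined by CellTiter-Glo luminescence and expressed as % activity.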
Starred values were filed as active, the others as inactive; ? = inconclusive; / = not tested or not shown; [ ] = dose if it differs, or a comment. A selection: hits, their analogues and other compounds. The true share with any hit is near 19%. Unless noted, calls follow the shape of the dose curve; as a rule, active = well fitted curve in the direction sought with a large enough effect; inconclusive = small, poorly fitted or top-dose-only effect, or another doubt; inactive = no such curve, though single readings can be large; an effect the other way counts as inactive or inconclusive. Unless noted, % is scaled to controls: 0 for no effect and ±100 for the full control effect.

SMILES	DT40 TDP1 no CPT	TDP1 cell CPT	HT1080-NT tox	IL1B secr inh	HT1080 IDH1KD tx
Cc1nc(SCC(=O)OCc2ccccc2)c(C#N)c(-c2ccccc2)c1C(=O)Nc1ccccc1	?	?	1.7%	24.3	-0.5%
O=C(NC1CCCC1)C1C(c2ccccc2)=Nc2ccccc2N1C(=O)c1cc(Cl)cc(Cl)c1 (centres undefined)	29.1µM*	18.4µM*	13.1%	2.0	-2.8%
N#C/C(=C\c1ccc(Sc2ccc(Cl)cc2)o1)c1nc2ccccc2[nH]1	13µM*	20.6µM*	-1.6%	0.0	-5.8%
COc1cc(C(=O)N2CCC2(C)C(=O)O)cc(OC)c1OC (centres undefined)	-12.4%	-5.4%	11.3%	12.1	12.2%
COc1ccc(CN2C(=O)CCC2(C)c2nnnn2-c2ccc3c(c2)OCCO3)cc1OC (centres undefined)	-7.3%	-9.5%	6.6%	14.6	10.9%
CSCc1nc2sc(C(=O)Nc3nc(C)cs3)c(C)c2c(=O)[nH]1	?	?	-12.6%	57.5	-19.7%
Cc1ccc(Nc2cc(C)nc(NCc3ccccc3)n2)cc1	2.59µM*	2.59µM*	20.6µM*	-228.5*	18.4µM*
CSc1nsc(SCC(=O)N2CCCCC2)n1	-16.2%	21.3%	28.8%	?	?
CCc1ccccc1Nc1nn2c(=O)c3ccc(C(=O)NC4CCC(C)CC4)cc3nc2s1 (centres undefined)	16.4µM*	?	/	/	/
COc1ccc2c(COC(=O)c3ccc(C)c(S(=O)(=O)N4CCOCC4)c3)cc(=O)oc2c1	16.4µM*	?	1.2%	-15.2	13.3%
Cc1nnc(SCC(=O)Nc2nsc(-c3ccc(C(C)(C)C)cc3)n2)s1	-18.8%	-11.0%	-3.1%	0.9	1.0%
CCCc1ccccc1OCCNS(=O)(=O)c1cc2c(cc1C)OCC(=O)N2	11.6µM*	14.6µM*	?	-98.6*	?
COc1ccccc1N1CCN(c2nc(CNC(=O)c3ccc4c(c3)OCO4)nc3ccccc23)CC1	13µM*	18.4µM*	/	/	/
O=C(Nc1ccc(F)cc1)C(Cc1ccccc1)n1cccc1 (centres undefined)	?	?	-19.0%	-9.5	-11.2%
Cn1cccc1Cc1nnc(SCC(=O)N2CCCC2)n1CCc1ccccc1	-24.5%	?	8.8%	?	-3.7%
COc1ccc(Oc2ncc3ncc(=O)n(Cc4cccs4)c3n2)cc1	23.1µM*	?	/	/	/
O=C(O)Cn1c(=O)c2c3c(sc2n(Cc2ccccc2F)c1=O)CCCC3	-1.1%	-17.9%	13.0%	25.2	5.3%
O=c1[nH]c2ccccc2nc1/C=C/c1ccc(F)cc1	?	?	-9.7%	18.4	-12.3%
O=C1Nc2cc(C(=O)N3CCOCC3)ccc2S/C1=C\c1ccccc1	23.1µM*	?	4.1%	-24.3	-1.6%
COc1ccc(Cl)cc1Cn1c(C)c(C(=O)NCc2ccccc2C(F)(F)F)sc1=O	-18.9%	-46.6%	-0.7%	-6.3	-2.1%
COc1ccc(S(=O)(=O)N2CCOCC2)cc1C(=O)NCC(c1ccccc1)c1ccccc1	?	?	1.6%	-6.3	2.9%
Cc1cc(-c2n[nH]c(=S)n2/N=C/C=C/c2ccco2)n[nH]1	-7.6%	22.4%	1.0%	7.2	13.0%
Cc1ccc(C)c(Cn2nc3c4ccccc4n(Cc4ccccc4)cc-3c2=O)c1	?	?	1.0%	0.3	-2.6%
Cc1ccc(NC(=O)c2cncc(Br)c2)c([N+](=O)[O-])c1	-12.2%	-0.4%	-1.1%	0.0	5.1%
O=C(NCc1ccccc1)Nc1cccn(Cc2ccccc2Cl)c1=O	?	?	-14.2%	-23.5	-11.7%
SMILES	DT40 TDP1 no CPT	TDP1 cell CPT	HT1080-NT tox	IL1B secr inh	HT1080 IDH1KD tx
CCCCCCCCCC(=O)N[C@@H]1c2cc(OC)c(OC)cc2C[C@H]1O	16.4µM*	?	-3.6%	0.0	-4.8%
CCC(=O)NC(c1ccc(C)cc1)c1ccc2cccnc2c1O (centres undefined)	4.61µM*	4.11µM*	-29.7%	141.7	?
CCOc1cc(N2CCOCC2)c(OCC)cc1NC(=O)COC(=O)c1cc2ccccc2cc1O	?	?	8.4%	3.1	7.1%
CCN(c1cc(C)cc(C)c1)S(=O)(=O)c1nnc(NC(=O)C2CCCCC2)s1	11.6µM*	20.6µM*	/	/	/
Cc1cc(C)nc(SCc2ccc(C(=O)N/N=C/C3CCCCC3)cc2)n1	1.3%	-2.3%	-1.8%	25.8	8.1%
O=C(O)/C=C/c1cn(Cc2ccccc2)nc1-c1ccc(Cl)cc1	-1.7%	-8.6%	-6.5%	27.2	-13.7%
CC(C)C[C@H]1CN=C(Nc2ccccc2)N1CCCC1CCCC1	5.17µM*	14.6µM*	?	-63.3*	-27.0%
COc1ccc(-c2noc(-c3ccccc3C(=O)Nc3cccnc3)n2)cc1	?	?	-11.1%	-0.6	-8.6%
O=C(NCC1(c2ccccc2)CCCC1)c1ccc(Br)cc1	?	?	15.7%	-2.3	8.3%
Cc1c(C)n(Cc2ccccc2)c2ccc(C(=O)OCCN(C)C)cc12	11.9µM*	?	?	-25.6	?
CCn1c(Oc2cccc(Br)c2)nc2c1c(=O)n(C)c(=O)n2C	-23.2%	-0.4%	-2.9%	4.5	-13.9%
Cn1cccc1C(=O)NCC1CCCCC1	4.4%	10.7%	-2.1%	-28.8	10.9%
O=C(Nc1ccc(Oc2cccnc2)cc1)c1ccc([N+](=O)[O-])cc1	?	-25.6%	-4.0%	?	-8.9%
O=[N+]([O-])c1ccc(N2CCN(c3ccccc3Cl)CC2)cn1	20.6µM*	18.4µM*	1.2%	-0.9	-4.2%
O=C(O)/C=C/C(=O)Nc1ccccc1-c1ccccc1	10.3µM*	8.2µM*	-3.8%	-15.2	-2.3%[9.24 µM]
CSc1ccccc1-c1cnc2cccnn12	-27.9%	-19.4%	29.3%	-54.3*	-0.1%
COc1ccc(NC(=O)CSc2nc3ccccc3c(=O)n2CCCN2CCC(C)CC2)c(OC)c1	?	-7.8%	-5.5%	-61.7*	3.9%
Cc1nc(SC2CC(=O)N(c3ccccc3)C2=O)nc2c1CCCC2 (centres undefined)	-28.7%	?	?	9.4	11.2µM*
CCOC(=O)c1c(C)[nH]c(C)c1S(=O)(=O)N1CCN(c2ccccc2OC)CC1	-15.1%	-11.5%	/	/	/
Nc1nnc(SCC(=O)OCC(=O)c2ccccc2Br)s1	?	25.9µM*	9.7%	-27.8	9.5%

High-throughput results (PubChem)
